From ChEMBL document CHEMBL4513216, “Probing the Open Global Health Chemical Diversity Library for Multistage-Active Starting Points for Next-Generation Antimalarials” (ACS Infect Dis, 2020)
Out of some 68,000 compounds screened, about 2,700 (4%) showed an effect of 50% or more. Many of the other results were omitted from the sample, so strong results are more common in it than they were.

System: Plasmodium berghei
Test: Screen against P. berghei liver stage (PbLuc), transformed with Luciferase, at 2uM
Format: functional, HepG2
Conditions: tested at 2 uM

Point of comparison: `NC(=O)C(NC(=O)COC1CCCC1)c1ccccc1` (stereo not drawn), INHIBITION -6.27%. Against it:
- CC(C)n1c(C2CCCN(CC(=O)NC(N)=O)C2)nc2ccccc21 (stereo not drawn) — higher, 0.31%
- O=C(C1=CCCC1)N1CC[C@]2(C[C@H](OCc3cccnc3)CO2)C1 — lower, -8.81%
- COC(=O)C(NC(=O)COC1CCCCC1)c1ccccc1 (stereo not drawn) — higher, 54.52%
- NC(=O)C(NC(=O)COC1CCCCC1)c1ccccc1 (stereo not drawn) — higher, 35.94%
- O=C(c1cocn1)N1C[C@H]2CCC[C@@]2(COc2ccccn2)C1 — lower, -14.27%
- Cc1cc(C(F)(F)F)nn1CCCNC(=O)C1CCN(S(C)(=O)=O)CC1 — higher, 40.25%
- CC(C)(C)n1ncc2c1NC(=O)CC2c1ccc(C#N)cc1 (stereo not drawn) — higher, 7.42%
- Cn1ccc(C(=O)NC2CCC23CCN(C(=O)c2cnccn2)CC3)c1 (stereo not drawn) — higher, -3.25%
- Cn1ccc(C(=O)NC2CCC23CCN(C(=O)c2ccccn2)CC3)c1 (stereo not drawn) — higher, 53.29%
- Cn1ccc(C(=O)NC2CCC23CCN(C(=O)c2ccncc2)CC3)c1 (stereo not drawn) — lower, -33.11%
- CCN(Cc1c(F)cccc1Cl)c1cc(C2CCNCC2)nc(C)n1 — higher, 23.76%
- Cn1ccnc1C(=O)N1CCOC(Cc2ccc(Cl)cc2)C1 (stereo not drawn) — higher, 43.23%
- Cc1nc(C)c(CN2CCOC(Cc3ccccc3Cl)C2)nc1C (stereo not drawn) — higher, 63.37%
- Cc1cccnc1CN1CCOC(Cc2cccc3ccccc23)C1 (stereo not drawn) — higher, 31.05%
- Cn1ccnc1C(=O)N1CCOC(Cc2ccccc2Cl)C1 (stereo not drawn) — higher, 61.99%
- CCc1nc(C)c(CN2CCOC(Cc3ccccc3Cl)C2)[nH]1 (stereo not drawn) — lower, -26.78%
- O=C(c1cccnc1)N1CCOC(Cc2ccccc2Cl)C1 (stereo not drawn) — lower, -41.48%
- O=C(N1CCc2ccccc2CC1)C1(O)Cc2ccccc2C1 — higher, 32.93%
- O=C(CCN1C[C@@H]2CC[C@H]1CN(c1ncccn1)C2)NCc1ccco1 — higher, 22.27%
- N#Cc1ccc(CN2CCNC(=O)C2c2cccs2)cc1 (stereo not drawn) — lower, -15.67%
- Cn1cnc2c(N3CCCC3)nc(C3CCN(CC4CC4)CC3)cc21 — higher, 25.94%
- Cn1ccnc1C(O)c1ccccc1N1CCN(Cc2ccsc2)CC1 (stereo not drawn) — lower, -16.2%
- Cc1cccc(COc2ccc(C(C)NS(N)(=O)=O)cc2)c1 (stereo not drawn) — higher, 9.42%
- Cc1cccc(COc2ccc(C(C)NC(=O)CNC(N)=O)cc2)c1 (stereo not drawn) — higher, 32.26%
- Cc1cccc(COc2ccc(C(C)N)cc2)c1 (stereo not drawn) — higher, 54.49%
- CCc1ccsc1C(=O)N1CCN(CC(C)O)CC1 (stereo not drawn) — lower, -10.66%
- CCC(O)CN1CCN(C(=O)c2sccc2C2CC2)CC1 (stereo not drawn) — higher, 34.97%
- CCc1ccsc1C(=O)N1CCN(CC(O)CC)CC1 (stereo not drawn) — higher, 56.67%
- Clc1ccccc1C1(c2ccnc(C3CCCC3)n2)CCNCC1 — higher, 11.94%
- Cc1c(CN2C[C@@H](O)[C@H](Oc3cccc(F)c3)C2)cnn1C — higher, 55.32%
- Cc1cc(C)n2ncc(CN3C[C@@H](O)[C@H](Oc4ccccc4)C3)c2n1 — higher, -0.44%
- Cc1cnccc1CN1C[C@@H](O)[C@H](Oc2cccc(F)c2)C1 — higher, 8.5%
- COCC(O)CN(C)c1ccnc2ccc(Cl)cc12 (stereo not drawn) — lower, -33.34%
- Cc1ccsc1CN1CCc2c(nc(N3CCCCC3C)[nH]c2=O)C1 (stereo not drawn) — lower, -17.99%
- CC(C)n1ccnc1CN1CCOC(CCc2ccccc2)C1 (stereo not drawn) — higher, 50.32%
- Cn1ccnc1CN1CCOC(Cc2ccccc2)C1 (stereo not drawn) — lower, -19.43%
- CC(C)n1ccnc1CN1CCCN(C(=O)CC2CCCO2)CC1 (stereo not drawn) — higher, 33.82%
- CC(C)C1CN(Cc2nccn2C(C)C)CCC(=O)N1CC1CC1 (stereo not drawn) — lower, -17.17%
- CC(C)n1ccnc1CN1CCOC(CC2CCCCC2)C1 (stereo not drawn) — higher, 63.23%
- c1ccc(Cn2ccnc2CN2CCOC(Cn3cccn3)C2)cc1 (stereo not drawn) — higher, 11.1%
- NC(=O)NCC(=O)N1CCCC(c2nccn2Cc2ccncc2)C1 (stereo not drawn) — higher, 16.1%
- CCOc1ncccc1Cn1cc(-c2nccn2C)nn1 — higher, -3.38%
- O=C(c1cccs1)N1CCCn2c(nc(CN3CCCC3)cc2=O)C1 — higher, 13.38%
- Cc1nc(N2CCCCC2)ncc1-c1cc(=O)[nH]c(N2CCCC2)n1 — higher, 17.48%
- FC1(F)CCN(Cc2cccnc2)CC12CCN(c1ccccn1)C2 (stereo not drawn) — higher, 3.35%
- CC(C)c1cc(C(=O)N2CCC3(CC2)c2ccccc2[C@@H](N)[C@@H]3O)cs1 — higher, 16.28%
- O=C1CC(NS(=O)(=O)c2ccc(Br)cc2)CN1 (stereo not drawn) — higher, 27.9%
- O=C1CC(NS(=O)(=O)c2ccc(Cl)cc2)CN1 (stereo not drawn) — higher, 87.53%
- O=C1CC(NS(=O)(=O)c2ccc(F)c(Cl)c2)CN1 (stereo not drawn) — lower, -15.08%
- CCCN(CCC)S(=O)(=O)NC(C)C(=O)N(C)C (stereo not drawn) — lower, -9.87%
- COc1ccc(OCc2nc(C(=O)N3CCCNC(=O)C3)co2)cc1 — higher, 22.84%
- CC(NC(=O)CCc1nc(C(C)(C)C)no1)c1nnc2n1CCC2 (stereo not drawn) — higher, 64.2%
- CC(C)c1noc(CCC(=O)NC(C)c2nnc3n2CCC3)n1 (stereo not drawn) — higher, 45.48%
- CC(NC(=O)CCCc1nc(C(C)(C)C)no1)c1nnc2n1CCC2 (stereo not drawn) — higher, 19.04%
- c1coc(CN2C[C@@H]3OCCN(CC4CCCO4)[C@@H]3C2)c1 (stereo partly drawn) — lower, -44.46%
- CCOC(=O)N1C[C@@H]2CC[C@H]1CN(Cc1ccccc1)C2 — higher, 18.19%
- c1cnc(N2CCC(c3nccn3CC3CC3)CC2)nc1 — higher, 18.81%
- O=C(O)c1cnc(N2CCC(c3nccn3CC3CC3)CC2)c(Cl)c1 — higher, 60.39%
- COCC1(C(=O)N2CCC(c3nccn3CC3CC3)CC2)CCC1 — higher, 52.57%
- COCCOC(=O)N1CCC(c2nccn2CC2CC2)CC1 — higher, -1.87%
- COCC(=O)N1CCC(c2nccn2CC2CC2)CC1 — lower, -34.68%
- CCOCC(=O)N1CCC(c2nccn2CC2CC2)CC1 — higher, -1.32%
- O=C(NC1CC1)N1C[C@H]2CN(c3ccccc3)C(=O)[C@H]2C1 — higher, -0.9%
- CCc1nc2c(NCC3COc4c(cccc4OC)C3)ncnc2o1 (stereo not drawn) — higher, 1.39%
- O=C(C1CCCc2[nH]ncc21)N1CCCC2(C1)OCCO2 (stereo not drawn) — higher, 64.92%
- O=C(C1CCCc2[nH]ncc21)N1CCCCCC1 (stereo not drawn) — higher, -0.54%
- O=C(C1CCCc2[nH]ncc21)N1CCCC1 (stereo not drawn) — lower, -10.01%
